Experimental findings from PubChem BioAssay (NCI) are described below.

The panel holds about 83,000 compounds, 20% with a hit somewhere; the sample as a whole holds those more often.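 How to read the values: 0–100, growth inhibition (40 = 60% inhibited); 0, no net growth; -100 to 0, cell death (-40 = 40% of starting cells died; -100 = all dead).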 The source made the active and inactive calls. Rule for the calls: active = growth percent below 10; inactive = the rest.

This assay relates to 786-0 renal. Nature of the assay: NCI-60 one-dose screen, 48 h (100 = growth as untreated, 0 = no growth, -100 = all killed). The settings on record: 10 µM unless noted.
Turning to `COc1cc(C2=NN(C(C)=O)C(c3ccc(N4CCOCC4)cc3)C2)cc(OC)c1OC` (stereo not drawn), the growth was 95.5% (inactive).

For the compound `COc1ccc([C@H]2c3[nH]c4ccccc4c3C[C@@H]3C(=O)N(C4CCN(Cc5ccccc5)CC4)CC(=O)N23)c(OC)c1`, the growth is 74.3% (inactive).

Regarding `COc1ccc([C@H]2[C@H](O)C(=O)N2c2cc(OC)c(OC)c(OC)c2)cc1Cl`, the growth was 22.1% (inactive).

With `COc1ccc(/C=C/C(=O)c2nnn(-c3ccc(C(=O)O)cc3)c2C)cc1OC`, the growth was 98.4% (inactive).

Consider `O=[N+]([O-])c1ccc(-c2nnc(SCc3ccc(O)c4ncccc34)n2-c2ccccc2)cc1`, for which the growth is 30.8% (inactive).

Consider `O=C(NCCCNc1cc(-c2cn(-c3ccccc3)nc2-c2cccc(O)c2)ccn1)Nc1cccc(C(F)(F)F)c1`, for which the growth was -4.95% (active).

Take `CC(C)C(=O)Nc1ccc(-c2nc(-c3cccc(O)c3)c(-c3ccnc(Br)c3)[nH]2)cc1`: the growth was 12.9% (inactive).

`Cc1cc(F)cc(NS(=O)(=O)c2ccc(-c3cnc(C4CC4)o3)cc2)c1`: the growth is 47% (inactive).

As to `CCOC(=O)c1c(NCC(=O)Nc2cccc(Cl)c2)sc2c1CCCC2`, the growth was 106% (inactive).

Consider `O=S(=O)(Nc1cc(Cl)cc(Cl)c1)c1ccc(-c2cnc(C3CC3)o2)cc1`, for which the growth was 50.3% (inactive).

As for `COc1cc2c3c(n(CCCNC4CCC4)c(=O)c2cc1OC)-c1cc2c(cc1C3=O)OCO2`, the growth is -85.2% (active).

As for `CCOC(=O)Nc1cccc(-n2cnc3cc(-c4ccc(O)cc4)ccc32)c1`, the growth is 31.6% (inactive).

For `CC(=O)NC(C)(C)C(=O)N[C@@H](C)C(=O)NC(C)(C)C(=O)N[C@@H](C)C(=O)NC(C)(C)C(=O)N[C@@H](C)C(=O)N[C@@H](CCC(N)=O)C(=O)NC(C)(C)C(=O)N[C@H](C(=O)NC(C)(C)C(=O)NCC(=O)N[C@@H](CC(C)C)C(=O)NC(C)(C)C(=O)N1CCC[C@H]1C(=O)N[C@H](C(=O)NC(C)(C)C(=O)NC(C)(C)C(=O)N[C@@H](CCC(N)=O)C(=O)N[C@@H](CCC(N)=O)C(=O)N[C@H](CO)CC1CCCCC1)C(C)C)C(C)C`, the growth was 78.6% [5 µM] (inactive).
